Reference: PubChem BioAssay AID687043 (Milwaukee Institute for Drug Discovery, 2013)
Among all 16,000 compounds or so, about 250 (1.6%) were called active. The sample holds actives, similar compounds and a random draw of the others, so the mix is not that of the screen. A number with no mark means an inactive call.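 Rule for the calls: active = inhibition above the average over every tested compound plus 3 SD (cut at about 40% in these data); inactive = the rest.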

These compounds were tested on Hepatitis C virus NS3 helicase (assay: compounds blocking NS3h DNA binding – biochemical, fluorescence polarization, ChemBridge library, primary screen (AID 687043)). Details: NS3h Cy5-dT15 DNA binding, at 100 µM, hits give high values.

| Compound | inhibition |
| --- | --- |
| O=C(NCCCc1ccccc1)C1(c2ccccc2)CCCC1 | 27% |
| COc1ccc(/C=C2\C(=O)NC(=S)N(c3ccc(Br)cc3)C2=O)cc1 | 5.9% |
| COc1ccc(C2CC(=O)C3=C(C2)Nc2ccccc2NC3c2ccc(SC)cc2)cc1 (configuration not stated) | 11% |
| Cc1nnc(Nc2ccc3c(c2)nc(C)n3Cc2ccccc2)c2ccccc12 | 2.2% |
| COC(=O)C1=C(C)NC2=C(C(=O)c3ccccc32)C1c1ccc(OCc2ccc(F)cc2)c(OC)c1 (configuration not stated) | -0.7% |
| COc1ccccc1N1CCN(/N=C(/C)c2ccncc2)CC1 | -3.7% |
| CCOC(=O)c1c(-c2ccc(C)cc2C)csc1NC(=S)NC(=O)c1ccccc1 | 3.9% |
| Cc1nc2c([N+](=O)[O-])cc(Br)cc2c(=O)[nH]1 | -12.6% |
| CCCCCCN1C(=O)C(O)=C(C(C)=O)C1c1ccc(Br)cc1 (configuration not stated) | -0.7% |
| COc1ccc(C2C=C(Nc3ccccc3)C(=O)N2c2ccccc2)c(OC)c1 (configuration not stated) | -9.5% |
| COc1cc(/C=C2/SC(=S)N(C)C2=O)ccc1OC(=O)c1cccs1 | 2.6% |
| Cc1cccc(N2C(=O)S/C(=C/c3ccc(N(C)C)cc3)C2=O)c1 | 15.9% |
| O=c1oc2ccc3ccccc3c2cc1-c1ccc(I)cc1 | 4.2% |
| Cc1cccc(NC(=O)CSc2ncn[nH]2)c1 | 1.3% |
| C=C(C)COc1ccc2oc(C)c(C(=O)OC)c2c1 | 12.1% |
| O=C(NCc1ccco1)/C(=C/c1cccc(Oc2ccccc2)c1)NC(=O)c1ccccc1 | 9.7% |
| COc1ccc(CNS(=O)(=O)c2ccc(Cl)cc2)cc1 | -5% |
| O=C(COc1ccccc1)Nc1ccc(NC(=O)COc2ccccc2)cc1 | 2.2% |
| O=C(c1nn2c(c1Cl)NC(c1cccs1)CC2C(F)(F)F)N1CCN(c2ccc(F)cc2)CC1 (configuration not stated) | 5.2% |
| Cc1ccc(N2C(=O)/C(=C/c3ccc(Oc4ccc([N+](=O)[O-])cn4)cc3)C(=O)NC2=S)cc1 | 25.1% |
| CCCCNC(=O)C(=O)NCCCOC(C)C | 4.2% |
| COc1ccc(C(=O)Nc2ccc(Br)cc2C)c(OC)c1 | 24.4% |
| COc1ccccc1CNC(=O)C1CC(=O)N(c2ccc(F)cc2)C1 (configuration not stated) | 1.7% |

| Compound | inhibition |
| --- | --- |
| COc1cccc(C2C(C(=O)Nc3ccccc3)=C(C)N=c3s/c(=C\c4ccncc4)c(=O)n32)c1 (configuration not stated) | 2.2% |
| CCc1c(C)nc2cc(-c3cccs3)[nH]n2c1=O | -7.2% |
| O=C(/C=C/c1ccc(Cl)cc1)Nc1ccc(-c2nc3ccccc3o2)c(O)c1 | 9.9% |
| O=C(NC1C2CC3CC(C2)CC1C3)c1cccc(I)c1 (configuration not stated) | 15.2% |
| Cc1ccc(NC(=O)c2ccc3c(c2)OCCO3)c([N+](=O)[O-])c1 | 20.8% |
| CCOc1ccccc1NC(=O)CN(c1ccc(OC)cc1)S(=O)(=O)c1ccc(C)cc1 | 13.8% |
| CCN(CC)c1ccc(/C=C2\C(=O)NC(=O)N(C)C2=O)cc1 | 27.7% |
| COc1ccc(N=Cc2sccc2C)c([N+](=O)[O-])c1 | 4.3% |
| CCOC(=O)c1ccc(N2NC(=O)/C(=C/c3ccc(O)cc3)C2=O)cc1 | 5.1% |
| COc1cc(C(=S)N2CCOCC2)cc(OC)c1OC(=O)c1ccc(Br)cc1 | 15.4% |
| CC(C)(C)N1C(=O)NC(=O)C(=Cc2cccs2)C1=O | 75.4% (active) |
| Clc1ccc(Cn2c(CNc3ccc(Cl)cc3)nc3ccccc32)cc1 | 9.9% |
| Cc1ccc(N2C(=O)CC(NCCc3ccccc3F)C2=O)cc1 (configuration not stated) | 8.2% |
| COc1ccc(-c2noc(-c3ccc(Br)cc3)n2)cc1 | 3.3% |
| CC(C)C(=O)Nc1ccc2c3c(cccc13)CC2 | 0.3% |
| CCOc1cccc2c1N(C(=O)c1ccc(OC)cc1)C(C)(C)C(=S)C2=C1SC(C(=O)OC)=C(C(=O)OC)S1 | 0.9% |
| CC(=O)Nc1ccc(NC(=S)NC(=O)/C=C/c2ccccc2)cc1 | -21.9% |
| COC(=O)c1cc(C(=O)N(Cc2ccccc2)c2ccccn2)cc([N+](=O)[O-])c1 | 8.4% |
| CC(=O)Oc1ccccc1-c1nc2s/c(=C/c3ccco3)c(=O)n2n1 | 6.7% |
| O=C(c1cnn2c(C(F)(F)F)cc(-c3cccs3)nc12)N1CCCc2ccccc21 | 14.1% |
| Cc1cc(/C=C2\C(=O)NC(=O)N(c3ccc4c(c3)OCO4)C2=O)c(C)n1-c1ccc(F)cc1 | 14.5% |
| Cc1cc(C)n(C(=O)c2cc(F)c(F)cc2Cl)n1 | 3.6% |
| COc1ccc(/C=c2\sc3n(c2=O)C(c2ccc(OC)cc2)C(C(=O)OC(C)C)=C(C)N=3)cc1 (configuration not stated) | -0.7% |

| Compound | inhibition |
| --- | --- |
| COc1ccc(N2C(=O)C3C4C=CC(C4=C(C)C)C3C2=O)c([N+](=O)[O-])c1 (configuration not stated) | 15.2% |
| CCc1ccc2oc(-c3ccc(NC(=O)c4ccccc4[N+](=O)[O-])cc3)nc2c1 | 17.7% |
| CCN(CC)c1ccc(C=C2C(=O)N(C)C(=O)N(C)C2=O)c(O)c1 | 120% (active) |
| Cc1nc(SCC#N)c(C#N)c(C)c1C | 9% |
| O=C(NC(=S)Nc1ccc(-c2nc3cc(Cl)ccc3o2)cc1)c1ccco1 | 124% (active) |
| COc1ccc(OC)c(N(CC(=O)Nc2cccc(Br)c2)S(C)(=O)=O)c1 | 9.1% |
| Cc1ccc(C(=O)Nc2ccc(Cl)cc2)cc1[N+](=O)[O-] | -9.5% |
| CCOc1ccc(C2=C/C(=C/c3ccc(OC)c(OC)c3)C(=O)O2)cc1 | -0.3% |
| O=C1NC(=Nc2ccc(F)cc2)S/C1=C/c1ccc(Br)cc1 | 4.6% |
| Cc1cc(=O)oc2ccc(OCC(=O)O)cc12 | -3.9% |
| COc1ccc(C(=O)CSc2nc(C)cc(C)n2)cc1[N+](=O)[O-] | 18% |
| COc1ccc(CCNC(=O)C(=O)Nc2ccccc2C)cc1OC | 15.5% |
| O=C(NCCc1c[nH]c2ccccc12)c1cccs1 | 8.2% |
| Cc1ccc(N2C(=O)CC(NCc3ccc(F)cc3)C2=O)cc1 (configuration not stated) | 5% |
| CC1=C(C(=O)OCC2CCCO2)C(c2cccc(C(F)(F)F)c2)C2=C(CCCC2=O)N1 (configuration not stated) | -1.6% |
| CCOC(=O)c1c(C)nc2n(/N=C\c3ccc([N+](=O)[O-])cc3)c3ccccc3n12 | 6.3% |
| O=C(CSc1ccccn1)N1c2ccccc2Sc2ccccc21 | 10.2% |
| O=C(NNC(=O)c1ccc(-c2ccccc2)cc1)Nc1ccccc1 | 6.7% |
| O=C(NCc1ccccc1)C1CC(=O)N(c2ccc(Cl)cc2)C1 (configuration not stated) | 2.8% |
| Cc1ccc(/C=C/C(=O)Nc2cccc([N+](=O)[O-])c2)o1 | 6.1% |
| N#CC(C#N)=C1CCCc2ccccc2N1 | -4.1% |
| O=c1cccc(-c2ccc(Br)cc2)o1 | 0.7% |
| Cc1ccc(S(=O)(=O)Nc2cc(-c3ccc(F)cc3)[nH]n2)cc1 | -6.5% |

| Compound | inhibition |
| --- | --- |
| COc1cc(/C=C2/C(=O)N(c3ccccc3)N=C2C)ccc1OC(=O)c1cccs1 | 11.4% |
| COC(=O)c1ccccc1NC(=O)c1ccc(Cl)cc1 | -2.8% |
| CC(C)(C)C(=O)Nc1ccc(C(=O)Nc2ccc(O)cc2C(=O)O)cc1 | -2.6% |
| CCOc1ccc(/C=C2/Sc3ccccc3C2=O)cc1OCC | 6.1% |
| CSc1ccc(C(C2=C(O)CC(C)(C)CC2=O)C2C(=O)CC(C)(C)CC2=O)cc1 (configuration not stated) | 5.7% |
| O=C(/C=C/c1cc(Br)cs1)Nc1cccc(C(F)(F)F)c1 | 14.4% |
| Cc1cccc(N(CC(=O)O)S(C)(=O)=O)c1 | 4.5% |
| Cc1ccc(/C=C/C(=O)Nc2ccc(Br)cc2)o1 | 42.5% (active) |
| COC(=O)C1=C(C)NC2=C(C(=O)CC(c3ccc(OC)c(OC)c3)C2)C1c1ccc(OC)c(OC)c1 (configuration not stated) | 7.3% |
| Cc1cc(NC(=O)c2ccc(-c3cccc([N+](=O)[O-])c3)o2)ccc1NC(=O)c1ccco1 | 14.7% |
| O=C1NC(=O)C(=Cc2cc([N+](=O)[O-])cc(Br)c2O)C(=O)N1 | 48.9% (active) |
| O=C1C2C3C=CC(C3)C2C(=O)N1/N=C\c1ccc(-c2ccccc2[N+](=O)[O-])o1 (configuration not stated) | 10.6% |
| COc1ccc2oc(=O)c(C(N)=O)cc2c1 | 2.8% |
| Cc1cccc(-c2cc(NC(=O)COc3ccc(Cl)cc3Cl)n[nH]2)c1 | -2.4% |
| O=C(NC(=S)Nc1ccc2oc(-c3ccc(Br)cc3)nc2c1)c1ccco1 | 17% |
| CCOC(=O)c1c(CN(CCO)CCO)n(C)c2c1cc(OC(C)=O)c1c2c(-c2ccccc2)nn1-c1ccccc1 | -6.5% |
| C=CCN1C(=O)/C(=C\c2cc(OC)c(O)c([N+](=O)[O-])c2)C(=O)NC1=S | 81.2% (active) |
| Cc1ccc(N2C(=O)NC(=O)/C(=C\c3ccc(I)cc3)C2=O)cc1 | 12.1% |
| OCCNC1CCCc2c1[nH]c1ccc(-c3ccccc3)cc21 (configuration not stated) | 2.8% |
| CC(C)c1ccc(/C=C(\C(=O)c2ccccc2Cl)c2nc3ccccc3o2)cc1 | 10.6% |
| CCN1C(=O)C(=Cc2ccc(O)cc2)C(=O)NC1=S | 65.4% (active) |
| Cc1ccccc1OCC(=O)Nc1ccc(OC(F)(F)F)cc1 | 2.3% |
| COc1ccccc1N1CCN(S(=O)(=O)c2ccc(SC)cc2)CC1 | -1.6% |
